What was measured:
Test in all cases: protein domain microarray probed with biotinylated miRNA; Domain array: 20 mM Tris-HCl pH 7.4, 200 mM KCl, 0.2 mM EDTA, 0.05% NP40, 2 ug/ul heparin, overnight 4 C. ORF array: PBS pH 7.0 with RNase inhibitor, 100 ng RNA; high values mean tight binding
Conditions in all cases: ssRNA
DAZ4 = biological target: T1, DAZ4 (Homo sapiens, UniProt Q86SG3)
T1 sequence: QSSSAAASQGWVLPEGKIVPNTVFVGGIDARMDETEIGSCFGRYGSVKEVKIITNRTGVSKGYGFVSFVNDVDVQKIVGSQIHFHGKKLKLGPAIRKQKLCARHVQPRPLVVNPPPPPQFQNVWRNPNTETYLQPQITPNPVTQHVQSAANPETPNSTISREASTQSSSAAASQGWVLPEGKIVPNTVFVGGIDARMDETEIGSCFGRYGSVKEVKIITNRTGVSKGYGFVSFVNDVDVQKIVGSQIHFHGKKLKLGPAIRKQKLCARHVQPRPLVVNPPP

hnRNP-M(1-2) = biological target: T2, hnRNP-M(1-2) (Homo sapiens, UniProt P52272)
T2 sequence: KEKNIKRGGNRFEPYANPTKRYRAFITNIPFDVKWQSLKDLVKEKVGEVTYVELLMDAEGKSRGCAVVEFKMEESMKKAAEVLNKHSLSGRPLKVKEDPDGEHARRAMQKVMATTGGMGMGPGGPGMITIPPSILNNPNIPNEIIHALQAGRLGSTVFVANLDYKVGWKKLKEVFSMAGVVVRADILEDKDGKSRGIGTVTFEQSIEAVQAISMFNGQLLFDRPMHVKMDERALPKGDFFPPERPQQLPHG

hnRNP-A3 = hnRNP-A3 (Homo sapiens, UniProt P51991)
LARP7(2) = biological target: T3, LARP7(2) (Homo sapiens, UniProt Q4G0J3)
T3 sequence: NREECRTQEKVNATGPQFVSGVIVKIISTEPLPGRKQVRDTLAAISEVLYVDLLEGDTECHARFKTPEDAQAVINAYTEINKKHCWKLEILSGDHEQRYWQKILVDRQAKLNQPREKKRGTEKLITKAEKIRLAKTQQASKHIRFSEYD

hnRNP-A1 = hnRNP-A1 (Homo sapiens, UniProt P09651)
eIF3-delta = eIF3-delta (Homo sapiens, UniProt O75821)
hnRNP-R = biological target: T4, hnRNP-R (Homo sapiens, UniProt O43390)
T4 sequence: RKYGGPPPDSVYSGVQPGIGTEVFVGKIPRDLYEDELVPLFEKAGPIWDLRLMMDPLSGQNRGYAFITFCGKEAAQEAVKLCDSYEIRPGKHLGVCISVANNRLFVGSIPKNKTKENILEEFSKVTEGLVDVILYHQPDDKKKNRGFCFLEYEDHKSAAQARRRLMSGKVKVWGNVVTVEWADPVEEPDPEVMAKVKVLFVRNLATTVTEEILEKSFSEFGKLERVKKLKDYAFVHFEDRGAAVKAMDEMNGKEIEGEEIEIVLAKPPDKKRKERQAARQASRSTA

DAZ1 = biological target: T5, DAZ1 (Homo sapiens, UniProt Q9NQZ3)
T5 sequence: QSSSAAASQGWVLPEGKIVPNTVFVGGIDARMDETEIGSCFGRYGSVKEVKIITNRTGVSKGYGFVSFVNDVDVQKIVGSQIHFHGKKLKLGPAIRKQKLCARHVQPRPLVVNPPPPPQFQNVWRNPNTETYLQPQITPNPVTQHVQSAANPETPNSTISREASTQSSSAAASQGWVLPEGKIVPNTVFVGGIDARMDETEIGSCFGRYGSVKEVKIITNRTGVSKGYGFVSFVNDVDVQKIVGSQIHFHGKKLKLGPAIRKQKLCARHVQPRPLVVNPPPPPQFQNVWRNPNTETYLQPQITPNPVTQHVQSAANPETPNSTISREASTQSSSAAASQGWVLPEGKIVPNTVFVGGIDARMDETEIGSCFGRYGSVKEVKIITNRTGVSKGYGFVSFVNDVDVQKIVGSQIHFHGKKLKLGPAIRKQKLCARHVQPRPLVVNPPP

G3BP-1 = G3BP-1 (Homo sapiens, UniProt Q13283)
DAZL = biological target: T6, DAZL (Homo sapiens, UniProt Q92904)
T6 sequence: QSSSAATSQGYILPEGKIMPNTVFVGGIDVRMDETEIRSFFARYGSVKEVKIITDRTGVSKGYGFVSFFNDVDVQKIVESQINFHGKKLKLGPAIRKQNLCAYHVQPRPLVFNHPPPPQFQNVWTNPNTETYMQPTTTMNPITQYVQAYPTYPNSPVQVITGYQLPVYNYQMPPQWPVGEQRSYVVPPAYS

NOL8 = biological target: T7, NOL8 (Homo sapiens, UniProt Q76FK4)
T7 sequence: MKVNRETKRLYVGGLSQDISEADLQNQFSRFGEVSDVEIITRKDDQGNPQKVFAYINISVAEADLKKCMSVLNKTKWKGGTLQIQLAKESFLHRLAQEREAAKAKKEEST

hnRNP-A0 = biological target: T8, hnRNP-A0 (Homo sapiens, UniProt Q13151)
T8 sequence: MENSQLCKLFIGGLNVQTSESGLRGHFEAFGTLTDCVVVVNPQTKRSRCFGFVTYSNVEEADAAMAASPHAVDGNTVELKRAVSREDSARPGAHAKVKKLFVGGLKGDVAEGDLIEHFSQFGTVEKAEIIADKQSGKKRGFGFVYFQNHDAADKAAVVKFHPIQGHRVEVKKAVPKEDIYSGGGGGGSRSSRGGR

NeuN = biological target: T9, NeuN (Homo sapiens, UniProt A6NFN3)
T9 sequence: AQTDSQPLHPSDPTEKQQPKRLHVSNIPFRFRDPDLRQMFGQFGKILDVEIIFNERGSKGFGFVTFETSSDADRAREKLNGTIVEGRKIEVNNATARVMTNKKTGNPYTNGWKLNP

hnRNP-2H9 = biological target: T10, hnRNP-2H9 (Homo sapiens, UniProt P31942)
T10 sequence: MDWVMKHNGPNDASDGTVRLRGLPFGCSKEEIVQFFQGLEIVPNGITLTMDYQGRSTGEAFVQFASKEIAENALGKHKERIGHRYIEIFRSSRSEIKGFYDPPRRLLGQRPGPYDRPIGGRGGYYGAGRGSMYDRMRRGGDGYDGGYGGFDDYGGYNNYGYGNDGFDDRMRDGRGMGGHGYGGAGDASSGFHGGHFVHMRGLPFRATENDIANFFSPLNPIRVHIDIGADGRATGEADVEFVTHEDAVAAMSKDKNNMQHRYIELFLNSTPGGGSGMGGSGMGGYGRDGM

CPEB4 = biological target: T11, CPEB4 (Homo sapiens, UniProt Q17RY0)
T11 sequence: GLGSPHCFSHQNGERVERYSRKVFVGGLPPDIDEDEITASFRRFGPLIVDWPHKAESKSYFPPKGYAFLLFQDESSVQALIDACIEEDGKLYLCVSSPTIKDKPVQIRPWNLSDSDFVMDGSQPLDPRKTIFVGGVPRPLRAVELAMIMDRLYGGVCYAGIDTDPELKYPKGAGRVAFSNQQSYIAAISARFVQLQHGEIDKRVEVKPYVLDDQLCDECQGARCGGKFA

CELF5(3) = CELF5(3) (Homo sapiens, UniProt Q8N6W0)
CPEB1 = CPEB1 (Homo sapiens, UniProt Q9BZB8)
MYEF2(3) = biological target: T12, MYEF2(3) (Homo sapiens, UniProt Q9P2K5)
T12 sequence: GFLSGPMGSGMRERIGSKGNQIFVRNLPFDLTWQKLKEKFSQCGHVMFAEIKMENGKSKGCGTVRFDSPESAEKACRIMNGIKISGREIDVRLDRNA

CstF-64T = biological target: T13, CstF-64T (Homo sapiens, UniProt Q9H0L4)
T13 sequence: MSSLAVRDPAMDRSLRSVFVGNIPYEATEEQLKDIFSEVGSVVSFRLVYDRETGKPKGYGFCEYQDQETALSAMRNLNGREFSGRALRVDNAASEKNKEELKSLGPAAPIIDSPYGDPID

LKAP = biological target: T14, LKAP (Homo sapiens, UniProt Q9Y4F3)
T14 sequence: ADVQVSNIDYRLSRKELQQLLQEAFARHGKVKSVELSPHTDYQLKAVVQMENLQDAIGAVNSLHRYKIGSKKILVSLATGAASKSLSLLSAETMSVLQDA

Sequence of hnRNP-A3 (P51991 15-225): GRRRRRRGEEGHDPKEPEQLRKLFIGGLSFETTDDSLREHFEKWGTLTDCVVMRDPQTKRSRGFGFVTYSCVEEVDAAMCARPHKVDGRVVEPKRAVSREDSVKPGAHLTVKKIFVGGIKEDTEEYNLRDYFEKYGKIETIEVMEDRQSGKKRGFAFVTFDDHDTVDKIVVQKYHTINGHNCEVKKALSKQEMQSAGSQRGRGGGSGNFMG
Sequence of G3BP-1 (Q13283 320-435): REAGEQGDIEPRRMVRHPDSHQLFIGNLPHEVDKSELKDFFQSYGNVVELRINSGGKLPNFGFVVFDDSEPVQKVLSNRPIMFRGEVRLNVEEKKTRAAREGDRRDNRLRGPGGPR
Sequence of eIF3-delta (O75821 220-320, stated change not applied): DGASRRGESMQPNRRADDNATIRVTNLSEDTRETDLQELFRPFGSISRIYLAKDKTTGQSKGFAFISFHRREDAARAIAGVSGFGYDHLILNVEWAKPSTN
Sequence of CPEB1 (Q9BZB8 290-531): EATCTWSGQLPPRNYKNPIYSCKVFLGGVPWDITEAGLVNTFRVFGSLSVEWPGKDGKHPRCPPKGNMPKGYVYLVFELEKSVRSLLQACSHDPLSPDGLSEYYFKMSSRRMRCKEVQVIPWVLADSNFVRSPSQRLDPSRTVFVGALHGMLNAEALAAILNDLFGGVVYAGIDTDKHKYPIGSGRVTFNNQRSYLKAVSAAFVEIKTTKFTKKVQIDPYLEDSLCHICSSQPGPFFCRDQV
Sequence of CELF5(3) (Q8N6W0 376-485): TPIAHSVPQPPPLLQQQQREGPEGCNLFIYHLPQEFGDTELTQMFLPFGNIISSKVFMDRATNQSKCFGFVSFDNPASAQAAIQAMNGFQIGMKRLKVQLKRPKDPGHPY
Sequence of hnRNP-A1 (P09651 1-205): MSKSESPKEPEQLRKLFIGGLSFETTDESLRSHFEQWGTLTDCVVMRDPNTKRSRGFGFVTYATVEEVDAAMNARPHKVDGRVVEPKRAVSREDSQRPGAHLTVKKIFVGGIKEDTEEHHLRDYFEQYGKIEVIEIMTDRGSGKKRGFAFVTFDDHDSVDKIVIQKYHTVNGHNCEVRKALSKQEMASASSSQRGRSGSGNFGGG

Sequence | binding signal (DAZ4) | binding signal (hnRNP-M(1-2)) | binding signal (hnRNP-A3) | binding signal (LARP7(2)) | binding signal (hnRNP-A1) | binding signal (eIF3-delta) | binding signal (hnRNP-R) | binding signal (DAZ1) | binding signal (G3BP-1) | binding signal (DAZL) | binding signal (NOL8) | binding signal (hnRNP-A0) | binding signal (NeuN) | binding signal (hnRNP-2H9) | binding signal (CPEB4) | binding signal (CELF5(3)) | binding signal (CPEB1) | binding signal (MYEF2(3)) | binding signal (CstF-64T) | binding signal (LKAP)
UGAGGUAGUAGGUUGUAUAGUU | 215 ± 41.8 fluorescence intensity | 581.3 ± 5.61 fluorescence intensity | 952 ± 63 fluorescence intensity | 179 ± 11.7 fluorescence intensity | 22 ± 6.92 fluorescence intensity | 80.4 ± 7.03 fluorescence intensity | 109 ± 5.8 fluorescence intensity | 193 ± 22.1 fluorescence intensity | 286 ± 21.3 fluorescence intensity | 94.2 ± 11 fluorescence intensity | 20.3 ± 2.97 fluorescence intensity | 1310 ± 111 fluorescence intensity | 866 ± 44.2 fluorescence intensity | 151 ± 11.1 fluorescence intensity | 82.4 ± 7.2 fluorescence intensity | 450 ± 137 fluorescence intensity | 110 ± 9.17 fluorescence intensity | 190.1 ± 1.74 fluorescence intensity | 387 ± 8.85 fluorescence intensity | 
UAGCUUAUCAGACUGAUGUUGA | 570 ± 34.9 fluorescence intensity | 584 ± 19 fluorescence intensity | 80.5 ± 23 fluorescence intensity | 66.2 ± 4.35 fluorescence intensity |  | 20.5 ± 2.47 fluorescence intensity |  | 550 ± 15.3 fluorescence intensity | 219 ± 29.7 fluorescence intensity | 238 ± 9.04 fluorescence intensity |  | 153 ± 38.7 fluorescence intensity | 1430 ± 113 fluorescence intensity |  | 52.4 ± 15.6 fluorescence intensity | 118 ± 40.8 fluorescence intensity | 37.9 ± 2.09 fluorescence intensity | 39.3 ± 2.37 fluorescence intensity | 109 ± 3.13 fluorescence intensity | 
UGAGGUAGUAGGUUGUAUGGUU | 778 ± 25.6 fluorescence intensity | 1452 ± 3.71 fluorescence intensity | 1730 ± 33.6 fluorescence intensity | 511 ± 8.38 fluorescence intensity | 74.6 ± 1.05 fluorescence intensity | 262 ± 21.2 fluorescence intensity | 666 ± 24.3 fluorescence intensity | 673 ± 9.53 fluorescence intensity | 1240 ± 13.5 fluorescence intensity | 303 ± 13.1 fluorescence intensity | 49 ± 3.09 fluorescence intensity | 2280 ± 31.4 fluorescence intensity | 2130 ± 66 fluorescence intensity | 368 ± 23.9 fluorescence intensity | 148 ± 21.1 fluorescence intensity | 1000 ± 43 fluorescence intensity | 312 ± 54.2 fluorescence intensity | 560 ± 17.7 fluorescence intensity | 853 ± 47 fluorescence intensity | 65.2 ± 2.55 fluorescence intensity
UGAGGUAGUAGGUUGUGUGGUU | 843.32 ± 0.516 fluorescence intensity | 1470 ± 31 fluorescence intensity | 1660 ± 31.6 fluorescence intensity | 632 ± 5.09 fluorescence intensity | 77.3 ± 27.2 fluorescence intensity | 338 ± 7.23 fluorescence intensity | 693 ± 1.68 fluorescence intensity | 709 ± 20.1 fluorescence intensity | 1380 ± 17 fluorescence intensity | 433 ± 5.39 fluorescence intensity | 66.3 ± 9.47 fluorescence intensity | 2115 ± 15 fluorescence intensity | 1967 ± 2.72 fluorescence intensity | 443 ± 62 fluorescence intensity | 290 ± 49.8 fluorescence intensity | 1040 ± 35.6 fluorescence intensity | 462.1 ± 2.31 fluorescence intensity | 635 ± 16.7 fluorescence intensity | 1870 ± 24.6 fluorescence intensity | 91.94 ± 0.665 fluorescence intensity
AGAGGUAGUAGGUUGCAUAGUU | 934 ± 29.1 fluorescence intensity | 1710 ± 32.8 fluorescence intensity | 2440 ± 28.8 fluorescence intensity | 400 ± 39.4 fluorescence intensity | 62.9 ± 11.7 fluorescence intensity | 231 ± 8.61 fluorescence intensity | 362 ± 6.89 fluorescence intensity | 814 ± 10.2 fluorescence intensity | 1220 ± 45.7 fluorescence intensity | 362 ± 63.4 fluorescence intensity | 33.7 ± 0.233 fluorescence intensity | 3219 ± 6.02 fluorescence intensity | 2786.2 ± 1.57 fluorescence intensity | 466 ± 9.64 fluorescence intensity | 130 ± 29.4 fluorescence intensity | 1050 ± 99.1 fluorescence intensity | 377 ± 32.4 fluorescence intensity | 578 ± 21.2 fluorescence intensity | 1930 ± 88 fluorescence intensity | 41.4 ± 3.31 fluorescence intensity
CAGUGCAAUGAUGAAAGGGCAU | 178.74 ± 0.0495 fluorescence intensity | 946.9 ± 2.02 fluorescence intensity | 1370 ± 25 fluorescence intensity | 288 ± 8.61 fluorescence intensity | 40.7 ± 3.35 fluorescence intensity | 113 ± 14 fluorescence intensity | 113 ± 6.25 fluorescence intensity | 153 ± 10.6 fluorescence intensity | 1860 ± 70.5 fluorescence intensity | 42.2 ± 30.1 fluorescence intensity | 34.8 ± 9.25 fluorescence intensity | 990 ± 34.9 fluorescence intensity | 2230 ± 258 fluorescence intensity | 533 ± 18.5 fluorescence intensity | 55.3 ± 15.5 fluorescence intensity | 378 ± 41 fluorescence intensity | 186 ± 8.15 fluorescence intensity | 261.9 ± 2.02 fluorescence intensity | 418 ± 14.4 fluorescence intensity | 37.5 ± 1.56 fluorescence intensity

Reference: PMC11574364
